This note sets out measurements from PubChem BioAssay AID2685 (National Center for Advancing Translational Sciences (NCATS), 2010).

Each structure is given as a SMILES string. In all, about 320,000 compounds went through this assay and about 2,100 (0.66%) were called active. Roughly 53% stayed inconclusive and do not appear here. The call rests on the fitted dose curve; in most records, active means well fitted inhibition curve with a large enough effect in the signal ratio, with a control signal flat (not every such curve was filed as active); inconclusive means small, poorly fitted or top-dose-only effect, or effect the other way, or a change in a side signal; inactive means flat fitted curve, though single readings scatter; the % refers to the signal ratio. Only a selection was taken, and actives are over-represented in it overall. Where a SMILES comes first, the peptide text is derived from it. [ ]: non-standard residue; d: D form. The star is where a group is joined. ξ: configuration not given here. ξF = NC(Cc1ccccc1)C(=O)O; Cbz = O=C(OCc1ccccc1)*
Potency means the concentration at half of the fitted maximal effect.

The nature of the assay: qHTS Assay for Lipid Storage Modulators in Drosophila S3 Cells.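 On cell number change: cells counted by Cell Tracker Red CMTPX staining in the red channel.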 On lipid storage change, negative = inhibition: on the % scale 0 is the no-effect control and ±100 the full control effect. Particulars: BODIPY lipid droplet fluorescence, 18-24 h, cells fed with added oleic acid; cell number change: measured here: cell count max response; series mostly up to 46.1 µM; lipid storage change, negative = inhibition: at the top concentration. In short, it runs like this:
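Drosophila S3 cells got compounds at several concentrations plus oleic acid (400 uM solution). Laser-scanning cytometry with 488 nm excitation read lipid droplets at 500-530 nm and cells at 575-640 nm. Percent activity was relative to 20 uM Triacsin C.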
On the technique in general: In qHTS, concentration-response curves come from the screen itself.
Regarding `COCCn1nnnc1C(c1ccccc1OC)N1CCN(c2ccccc2)CC1` (configuration not stated), the “lipid storage change, negative = inhibition” value was 19% (inactive) and the cell number change is 8.57%.

Regarding `CC1(CCc2ccccc2)NC(=O)N(CC(=O)O)C1=O` (configuration not stated), the “lipid storage change, negative = inhibition” value is -11.3% (inactive) and the cell number change was determined as -3.79%. The like results for `C/C=C/C(=O)N1CC2(CC(c3cccc(NC(=O)CCCCC)c3)=NO2)C[C@H]1C(N)=O` (some centres not stated) were, in that order, 5.76% (inactive) and 7.84%. The like results for `COc1ccc(CSc2nncn2C)cc1[N+](=O)[O-]` were, in that order, 18.5% (inactive) and -11.4%. `CN1CCN(CCC(=O)Nc2ccc(F)c(F)c2)CC1`: the “lipid storage change, negative = inhibition” value was -5.86% (inactive) and the cell number change was -0.365%. Consider `Cc1ccc(CSc2nc3ccccc3c(=O)n2C)cc1`, for which the Potency was 16.4 µM (active) and the cell number change was 10.9%. As for `C=CCOc1ccccc1CN(C(=O)CCl)c1ccc2c(c1)OCO2`, the Potency is 9.2 µM (active) and the cell number change is 10.9%. With `COc1cccc2cc(C(=O)OCc3ccccc3)c(=O)oc12`, the Potency was 1.46 µM (active) and the cell number change is -24.9%. Regarding `CC(C)C(=O)N1CCN(c2ccccc2NC(=O)COc2ccccc2)CC1`, the “lipid storage change, negative = inhibition” value was 9.3% (inactive) and the cell number change came out at -6.41%. As for `COc1ccc2c(CCNC(N)=S)c[nH]c2c1`, the “lipid storage change, negative = inhibition” value is 2.34% (inactive) and the cell number change came out at 9.98%. The like results for `Cc1ccc(S(=O)(=O)N2CCOCC2)cc1NC(=O)COC(=O)CCC(=O)c1ccc(F)cc1` were, in that order, 17% (inactive) and 14.2%. The like results for `COc1ccccc1C(=O)Nc1ccc(C(=O)N2CCCCC2)cc1` were, in that order, -8.52% (inactive) and -10.6%. With `COc1ccccc1C(=O)NC(=O)COC(=O)c1oc2ccccc2c1C`, the “lipid storage change, negative = inhibition” value was -2% (inactive) and the cell number change was determined as 20%. `CCN(C(=O)COC(=O)/C=C/c1ccc(O)c(OC)c1)C1CCS(=O)(=O)C1` (configuration not stated): the Potency is 13 µM (active) and the cell number change is -23.9%.

For the compound `Cc1ccc(S(=O)(=O)Nc2ccc3nc(C)sc3c2)cc1`, the “lipid storage change, negative = inhibition” value is -16% (inactive) and the cell number change is -22.9%. `COC(=O)[C@@H](Cc1ccccc1)NC(=O)[C@H]1CCC(=O)N1C(=O)OCc1ccccc1`: the Potency is 7.31 µM (active) and the cell number change came out at -26.7%. In the case of `N/C(=N\OC(=O)C1CCCCC1)c1cccnc1`, the “lipid storage change, negative = inhibition” value was 2.61% (inactive) and the cell number change was -2.17%. On the same counts, the results for `C=CCNC(=S)NNC(=O)c1ccc(Br)cc1` are -0.112% (inactive) and -6.86%. In the case of `CCCN(C(=O)c1ccc([N+](=O)[O-])c(C)c1)c1c(N)n(Cc2ccccc2)c(=O)[nH]c1=O`, the “lipid storage change, negative = inhibition” value is -11% (inactive) and the cell number change is -21.6%. In the case of `O=C(NC(Cc1ccccc1)C(=O)O)c1ccco1` (configuration not stated), the “lipid storage change, negative = inhibition” value was 16% (inactive) and the cell number change was 6.62%. As for `CCOC(=O)CNC(=O)C(Cc1ccccc1)NC(=O)OCc1ccccc1` (configuration not stated) (Cbz-[ξF]-Gly-OEt), the “lipid storage change, negative = inhibition” value was -13.8% (inactive). Consider `Cc1ccc(CS(=O)Cc2ccc(C(=O)N3CCN(c4ccccc4)CC3)o2)cc1` (configuration not stated), for which the compound was classed as inactive. Turning to `CCOc1ccccc1CNCc1ccc(C(=O)O)cc1`, the “lipid storage change, negative = inhibition” value is 16% (inactive) and the cell number change is 10.5%. As to `CNC(=O)N(C1=NCCCCC1)c1ccc(Br)cc1`, the “lipid storage change, negative = inhibition” value was -2.09% (inactive) and the cell number change was -6.67%. On the same counts, the results for `CS(=O)(=NS(=O)(=O)c1ccc(Cl)cc1)c1ccccc1` (configuration not stated) are 4.24% (inactive) and 5.26%. Regarding `O=S(=O)(NCc1ccccc1Cl)c1ccc(-n2cccn2)cc1`, the Potency was 16.4 µM (active) and the cell number change was -0.567%.

`COc1ccc(-c2cc(C(=O)N3CC4(C)CC3CC(C)(C)C4)no2)cc1OC` (configuration not stated): the “lipid storage change, negative = inhibition” value is 20.3% (inactive) and the cell number change is -3.22%. On the same counts, the results for `CC(=O)N1CCc2cc(Br)cc(S(=O)(=O)NCCCN3CCC(C)CC3)c21` are -1.66% (inactive) and 6.06%. On the same counts, the results for `Oc1[nH]c2ccccc2c1N=Nc1ccc(C(F)(F)F)cn1` are -3.49% (inactive) and -7.88%. On the same counts, the results for `Cc1cccc(N2CCN(c3ccc(N4C(=O)CCCC4=O)cc3[N+](=O)[O-])CC2)c1C` are 11.2% (inactive) and 4.71%. `Cc1ccc(NC(=O)COC(=O)CSC(=S)N2CCOCC2)cc1C`: the “lipid storage change, negative = inhibition” value is 5.57% (inactive) and the cell number change was 1.5%. On to `CCNC(=S)N1CCN(c2ccccn2)CC1`, for which the “lipid storage change, negative = inhibition” value is 9.69% (inactive) and the cell number change is 12.6%. The like results for `O=C1/C(=C/c2cccs2)COc2ccccc21` were, in that order, -5.09% (inactive) and -6.21%. As to `CCCNC(=O)C(Cc1ccccc1)NS(=O)(=O)c1ccc2c(c1)CCC(=O)N2` (configuration not stated), the “lipid storage change, negative = inhibition” value was 8.28% (inactive). The same measure, in the same setting: the figure for `CC1CCC(=O)N(CCSc2ccccc2)CC1` (configuration not stated) is -4% (inactive). In the case of `CC1(C)CC(N2CCN(C(c3ccccc3)c3ccccc3)CC2)=CC(=[N+]2CCCCC2)C1`, the Potency was 2.06 µM (active) and the cell number change is -24.2%. Turning to `Cc1cc(=O)oc(C)c1C(=O)NCCCN1CCN(c2ccc(F)cc2)CC1`, the “lipid storage change, negative = inhibition” value was 9.77% (inactive) and the cell number change is 2.43%.

Consider `COc1ccc(/C=C2/SC(=S)N(CCC(=O)O)C2=O)cc1`, for which the “lipid storage change, negative = inhibition” value was -19.3% (inactive) and the cell number change was determined as -16.6%.

As for `CCOc1ccccc1OCCCC(=O)Nc1nc2ccccc2[nH]1`, the result was inactive. With `O=C1NC(=S)N/C1=C\c1ccc(N2CCOCC2)cc1`, the “lipid storage change, negative = inhibition” value was -7.79% (inactive). As to `CCCCCCSc1ccc([C@@H]2[C@H]3C(=O)N(C)C(=O)[C@H]3[C@]3(C(=O)OC)CCCCN23)cc1`, the Potency was 20.6 µM (active).

In the case of `Cc1cccc(C(=O)Nc2c3c(nn2C(C)(C)C)CS(=O)(=O)C3)c1`, the compound was called inactive.

Turning to `COc1cc(CO)c(Br)cc1OCC(=O)Nc1ccccc1C`, the outcome was inactive and the cell number change came out at -15.6%.

For `Cc1noc(C)c1S(=O)(=O)N1CCCC(C(=O)NCCc2ccc(Cl)cc2)C1` (configuration not stated), the compound was classed as inactive.

Regarding `Nc1nc(SCc2nnc(SCC(=O)O)n2-c2ccccc2)nc2sc3c(c12)CCCC3`, the Potency is 23.1 µM (active) and the cell number change was 3.22%. Take `CCc1ncc(CN2CCCC(C(=O)Nc3cccc(-c4cccc(C)c4)c3)C2)cn1` (configuration not stated): the “lipid storage change, negative = inhibition” value is 11.6% (inactive) and the cell number change turned out to be 8.11%.

Consider `Cn1nc(-c2ccccc2)c(CO)c1Oc1cccc(C(F)(F)F)c1`, for which the “lipid storage change, negative = inhibition” value was 14.8% (inactive) and the cell number change was 9.06%. On to `Cc1ccc(-n2c(N)cc(=O)nc2SCC(=O)NC2CCCCC2)cc1C`, for which the “lipid storage change, negative = inhibition” value is 4.5% (inactive) and the cell number change is -3.12%.
